Experimental data from the supplement of paper PMC9925115.
± gives the uncertainty stated by the source.

System: FLX1
Assay: cell viability z-score within plate (CellTiter-Glo), mean of 3 biological replicates; higher = higher viability relative to plate (less growth inhibition)
Conditions: 2 µM; time (hr): 120
Procedure: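 FLX1 fibrolamellar carcinoma cells (DNAJB1-PRKACA fusion), 600 cells/well in 384-well plates, treated with a Selleck kinase inhibitor library (L1200) at 2 uM for 5 days (120 hr); viability by CellTiter-Glo. A z-score was computed within each plate and averaged over three biological replicates.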

SMILES | cell viability z-score within plate
Cc1cc2c(F)c(Oc3ncnn4cc(OC[C@@H](C)O)c(C)c34)ccc2[nH]1 | -1.45 ± 0.81
Cc1[nH]c(/C=C2\C(=O)Nc3ccc(S(=O)(=O)Cc4c(Cl)cccc4Cl)cc32)c(C)c1C(=O)N1CCC[C@@H]1CN1CCCC1 | 0.00363 ± 0.67
O=C(NOCC(O)CO)c1cc(Br)c(F)c(F)c1Nc1ccc(I)cc1F (stereo not given) | 0.628 ± 0.22
N#Cc1ccc2[nH]c(O)c(-c3ccc(CN4CCOCC4)cn3)c2c1 | 0.226 ± 0.62
Cc1ccc(S(=O)(=O)/C=C/C#N)cc1 | 0.177 ± 0.63
COc1cc2ncnc(Nc3ccc(F)c(Cl)c3)c2cc1OCCCN1CCOCC1 [Gefitinib (ZD1839)] | -1.17 ± 1.2
C[C@@H](Oc1cc(-n2cnc3ccc(CN4CCN(C)CC4)cc32)sc1C(N)=O)c1ccccc1C(F)(F)F | 0.737 ± 0.18
O=c1c(-c2ccc(O)cc2)coc2cc(O)cc(O)c12 [Genistein] | -0.148 ± 0.52
COc1cc2c(Oc3ccc4[nH]c(C)cc4c3F)ncnc2cc1OCCCN1CCCC1 [Cediranib (AZD2171)] | 0.6 ± 0.47
O=C1NC(=O)/C(=C/c2ccc(-c3ccc(F)cc3O)o2)S1 | 1.21 ± 0.57
C[C@@H](Oc1cc(-c2cnn(C3CCNCC3)c2)cnc1N)c1c(Cl)ccc(F)c1Cl | 0.281 ± 0.54
CCCCCCCCCCCCc1ccc(S(=O)(=O)Nc2nncs2)cc1 | 1.17 ± 0.77
CCCS(=O)(=O)Nc1ccc(F)c(C(=O)c2c[nH]c3ncc(-c4ccc(Cl)cc4)cc23)c1F [Vemurafenib (PLX4032, RG7204)] | -3.08 ± 1.3
COc1cc2ncnc(Oc3ccc(CC(=O)Nc4cnn(C(C)C)c4)cc3)c2cc1OC | -0.525 ± 0.26
C=CC(=O)Nc1cccc(Nc2nc(Nc3ccc(OCCOC)cc3)ncc2F)c1 | -0.411 ± 0.22
Cc1cc([C@@H](C)Nc2ccccc2C(=O)O)c2nc(N3CCOCC3)cc(=O)n2c1 | -2.82 ± 2
O=C(c1ccc(Nc2nccc(-c3cc4ccccc4s3)n2)cc1)N1CCC(N2CCCC2)CC1 [IKK-16 (IKK Inhibitor VII)] | 0.237 ± 0.33
O=C1NC(=O)[C@@H](c2cn3c4c(cccc24)CCC3)[C@@H]1c1c[nH]c2ccccc12 [Tivantinib (ARQ 197)] | -1.26 ± 0.51
CNc1nc(Nc2cn(C(C)(C)C#N)nc2C)ncc1C(F)(F)F | 0.707 ± 0.76
O=S(=O)(NCCNC/C=C/c1ccc(Br)cc1)c1cccc2cnccc12 | -2.86 ± 1.5

SMILES | cell viability z-score within plate
CC(C)CCN1c2nc(Nc3cc(F)c(O)c(F)c3)ncc2N(C)C(=O)C1C (stereo not given) | -0.812 ± 0.59
Cn1cc(C2=C(c3ccc(Cl)cc3Cl)C(=O)NC2=O)c2ccccc21 | -1.2 ± 0.71
CC1(COc2ccc3c(c2)ncn3-c2ccc3cccc(N4CCC(N)CC4)c3n2)COC1 | 0.0444 ± 0.77
O=C(NCCCNc1nc(Nc2cccc(NC(=O)N3CCCC3)c2)ncc1I)c1cccs1 | -0.658 ± 0.97
CNc1nc(-c2ccc3c(N)n[nH]c3c2)cc(N2C[C@@H](C(=O)NC3CCCCC3)CC[C@H]2C)n1 | 0.0251 ± 0.54
Cn1cc(-c2ccc3ncc(Cc4ccc5ncccc5c4)n3n2)cn1 | 0.137 ± 0.93
Cc1c(F)cc(C(=O)NC2CC2)cc1-c1ccc(C(=O)NCC(C)(C)C)cn1 | -0.342 ± 0.51
CNC(=O)c1cc(Oc2ccc(NC(=O)Nc3cc(C(C)(C)C)nn3-c3ccc4ncccc4c3)c(F)c2)ccn1 [Rebastinib (DCC-2036)] | 0.382 ± 0.34
N#C/C(=C\c1ccc(O)c(O)c1)C(=O)NCc1ccccc1 [AG-490 (Tyrphostin B42)] | -0.668 ± 1.4
Cn1cc(/C=C2\C(=O)Nc3cccnc32)c2ccccc21 | 0.84 ± 0.29
CCc1cncnc1N1CCN(Cc2nc3ccc(C(F)(F)F)cc3[nH]2)CC1 | 0.164 ± 0.73
Clc1ccc(C2(c3ccc(-c4cn[nH]c4)cc3)CCNCC2)cc1 | 0.815 ± 0.24
CN1CCN(S(=O)(=O)c2ccc(-c3cnc(N)c(C(=O)Nc4cccnc4)n3)cc2)CC1 | 0.448 ± 0.3
O=C(c1cccc(Cl)c1F)N1CCN(Cc2cccc(Nc3nccs3)n2)CC1 | -0.394 ± 0.96
COc1cc(OC)c(/C=C/S(=O)(=O)Cc2ccc(OC)c(NCC(=O)O)c2)c(OC)c1 | 0.00703 ± 0.25
C=CC(=O)Nc1cccc(Nc2nc(Nc3ccc(Oc4ccnc(C(=O)NC)c4)cc3)ncc2F)c1 | 0.519 ± 0.21
CN(C)CCCn1cc(C2=C(c3c[nH]c4ccccc34)C(=O)NC2=O)c2ccccc21 | -0.651 ± 0.3
CSc1cccc(Nc2ncc3cc(-c4c(Cl)cccc4Cl)c(=O)n(C)c3n2)c1 | 0.169 ± 0.22
CC1(C)CNc2cc(NC(=O)c3cccnc3NCc3ccncc3)ccc21 [Motesanib Diphosphate (AMG-706)] | 0.0691 ± 0.21
Cc1c(NC(=O)OC[C@@H]2COCCN2)cn2ncnc(Nc3ccc4c(cnn4Cc4cccc(F)c4)c3)c12 | -2.76 ± 1.1
